From PubChem BioAssay
For some assays here: Potency and affinity values are given separately. The source made the active and inactive calls. Unless noted, the rule behind the calls is not given here.

Key:
[1] = antimalarial activity against Dd2 strain (AID 2302;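 active = growth inhibition above 50% at the single 2 µM test dose, taken to imply half-maximal potency below 2 µM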;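 note: 0% = DMSO untreated growth and 100% = chloroquine plus artemisinin killed control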); conditions: P. falciparum Dd2 in RBCs, LDH growth readout, 72 h; at 2 µM; hits give high values
[2] = HepG2 cytotoxicity, primary screen, cytotoxicity control for P. falciparum antimalarial project, cell-based, ATP luminescence (AID 2303;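 active = inhibition above 50%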;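 note: 0% = DMSO wells and 100% = digitonin-killed cells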); conditions: HepG2 viability, 24-48 h, at 10 µM, hits give high values
[3] = biological target: L-lactate dehydrogenase (Plasmodium falciparum (isolate CDC / Honduras)) (UniProt Q27743); assay: PfLDH activity inhibition – cell lysate, 3D7 strain, counter-screen for P. falciparum growth inhibition project (AID 2304);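 note: 0% = vehicle and 100% = reference inhibitor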; conditions: P. falciparum 3D7 crude extract, LDH APAD/NBT absorbance; at 2 µM; hits give high values
Chain of L-lactate dehydrogenase (Plasmodium falciparum (isolate CDC / Honduras)) (Q27743 whole entry, looked up): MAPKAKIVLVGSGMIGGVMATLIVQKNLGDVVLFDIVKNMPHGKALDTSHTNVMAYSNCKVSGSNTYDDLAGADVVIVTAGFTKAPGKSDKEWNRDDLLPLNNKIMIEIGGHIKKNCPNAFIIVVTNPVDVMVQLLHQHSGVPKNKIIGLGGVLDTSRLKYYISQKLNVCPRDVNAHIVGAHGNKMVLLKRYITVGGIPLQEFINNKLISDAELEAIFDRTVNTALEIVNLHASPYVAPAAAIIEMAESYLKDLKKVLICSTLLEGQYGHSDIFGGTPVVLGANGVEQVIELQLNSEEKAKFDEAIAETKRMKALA

[4] = inhibition of 3D7 malaria parasite growth – strain 3D7 (AID 2306);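 note: 0% = DMSO wells and 100% = chloroquine plus artemisinin control wells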; conditions: P. falciparum 3D7 erythrocytic growth, LDH absorbance, 72 h; at 2 µM; hits give high values
[5] = biological target: Calcium-dependent protein kinase 1 (Plasmodium falciparum (isolate 3D7)) (UniProt P62344); assay: PfCDPK1 kinase inhibitors, biochemical, TCAMS library (AID 1159585; cut-off not given, nearly all actives have IC50 up to about 0.98 µM;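 note: inhibitors leave more ATP so luminescence rises with inhibition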); conditions: recombinant PfCDPK1, Kinase-Glo ATP depletion luminescence
Chain of Calcium-dependent protein kinase 1 (Plasmodium falciparum (isolate 3D7)) (P62344 whole entry, looked up): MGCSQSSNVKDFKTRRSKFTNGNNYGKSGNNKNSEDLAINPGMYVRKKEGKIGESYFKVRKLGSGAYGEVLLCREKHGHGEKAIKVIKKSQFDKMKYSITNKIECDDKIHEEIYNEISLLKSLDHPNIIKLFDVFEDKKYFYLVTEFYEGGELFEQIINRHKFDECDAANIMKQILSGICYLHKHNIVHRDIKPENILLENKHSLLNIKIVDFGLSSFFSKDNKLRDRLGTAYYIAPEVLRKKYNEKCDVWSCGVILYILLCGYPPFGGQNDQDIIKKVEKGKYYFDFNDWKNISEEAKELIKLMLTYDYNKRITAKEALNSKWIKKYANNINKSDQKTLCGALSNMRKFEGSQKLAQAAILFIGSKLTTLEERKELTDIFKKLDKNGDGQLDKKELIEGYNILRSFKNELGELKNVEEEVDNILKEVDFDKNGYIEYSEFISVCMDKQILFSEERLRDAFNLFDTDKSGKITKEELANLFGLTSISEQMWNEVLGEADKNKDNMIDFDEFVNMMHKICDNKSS

[6] = biological target: Plasmodium falciparum protein kinase 6 (PK6, PF3D7_1337100) (UniProt Q8IDW1); assay: PfPK6 kinase inhibitors, biochemical, TCAMS library (AID 1159586); conditions: recombinant PfPK6, Kinase-Glo ATP depletion luminescence
Chain of Plasmodium falciparum protein kinase 6 (PK6, PF3D7_1337100) (Q8IDW1 1-305): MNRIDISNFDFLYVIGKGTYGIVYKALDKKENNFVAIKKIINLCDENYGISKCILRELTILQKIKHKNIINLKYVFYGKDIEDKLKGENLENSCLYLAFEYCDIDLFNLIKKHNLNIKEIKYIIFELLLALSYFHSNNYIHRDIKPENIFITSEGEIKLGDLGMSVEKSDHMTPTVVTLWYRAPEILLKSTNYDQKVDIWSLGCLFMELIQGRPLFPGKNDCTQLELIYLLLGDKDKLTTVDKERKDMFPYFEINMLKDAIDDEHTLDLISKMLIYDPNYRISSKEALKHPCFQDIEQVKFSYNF

[7] = biological target: Protein kinase 7 (PK7), Plasmodium falciparum 3D7 (PF3D7_0213400) (UniProt Q7YTF7); assay: inhibition of Plasmodium PK7 catalytic activity – biochemical, TCAMS antimalarial set, Kinase-Glo luminescence (AID 1159587); conditions: recombinant PfPK7, Kinase-Glo ATP depletion luminescence
Chain of Protein kinase 7 (PK7), Plasmodium falciparum 3D7 (PF3D7_0213400) (Q7YTF7 1-343): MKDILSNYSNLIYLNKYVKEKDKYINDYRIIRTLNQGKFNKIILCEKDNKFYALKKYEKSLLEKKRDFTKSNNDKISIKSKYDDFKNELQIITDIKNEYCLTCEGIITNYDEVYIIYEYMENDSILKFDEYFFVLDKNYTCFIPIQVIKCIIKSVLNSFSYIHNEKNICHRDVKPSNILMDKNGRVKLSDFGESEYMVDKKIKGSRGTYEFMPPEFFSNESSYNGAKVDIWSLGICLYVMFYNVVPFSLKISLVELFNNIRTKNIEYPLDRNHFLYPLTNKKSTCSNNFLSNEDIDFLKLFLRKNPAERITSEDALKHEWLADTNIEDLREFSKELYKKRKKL

[8] = biological target: Calcium-dependent protein kinase 4 (Plasmodium falciparum (isolate 3D7)) (UniProt Q8IBS5); assay: PfCDPK4 kinase inhibitors, biochemical, TCAMS library (AID 1159588; cut-off not given, nearly all actives have IC50 up to about 0.91 µM); conditions: recombinant PfCDPK4, Kinase-Glo ATP depletion luminescence
Chain of Calcium-dependent protein kinase 4 (Plasmodium falciparum (isolate 3D7)) (Q8IBS5 whole entry, looked up): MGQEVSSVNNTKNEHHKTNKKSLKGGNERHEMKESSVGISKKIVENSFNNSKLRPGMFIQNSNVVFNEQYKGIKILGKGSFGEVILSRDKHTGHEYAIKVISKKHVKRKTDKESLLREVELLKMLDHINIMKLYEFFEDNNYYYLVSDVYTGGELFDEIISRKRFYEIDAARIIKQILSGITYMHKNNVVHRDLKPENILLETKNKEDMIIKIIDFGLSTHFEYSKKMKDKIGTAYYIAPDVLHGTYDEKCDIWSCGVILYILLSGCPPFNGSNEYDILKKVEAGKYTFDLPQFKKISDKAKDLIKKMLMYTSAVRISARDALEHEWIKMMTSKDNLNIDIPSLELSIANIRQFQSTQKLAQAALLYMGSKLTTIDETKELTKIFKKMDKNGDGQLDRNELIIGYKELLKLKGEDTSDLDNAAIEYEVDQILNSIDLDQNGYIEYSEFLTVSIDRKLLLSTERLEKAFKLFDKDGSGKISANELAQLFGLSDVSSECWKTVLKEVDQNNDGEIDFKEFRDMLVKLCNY

Cc1noc(-c2ccc(N3CCC(C(=O)N4CCN(C(C)C)CC4)CC3)cc2)n1
inactive: growth inhibition [1] -2% | inhibition [2] -12% | inhibition [3] -5% | outcome [5] | outcome [6] | outcome [7] | outcome [8]
active: growth inhibition [4] 95%

CN(C)CCn1c(=N)n(CC(O)c2ccc(Cl)c(Cl)c2)c2ccccc21 (configuration not stated)
inactive: growth inhibition [1] 6% | inhibition [2] 20% | inhibition [3] -2% | outcome [5] | outcome [6] | outcome [7] | outcome [8]
active: growth inhibition [4] 99%

O=C(c1ccccc1)N1COCC(CCN2CCC(N3CCCC3)CC2)(c2ccc(Cl)c(Cl)c2)C1 (configuration not stated)
inactive: growth inhibition [1] 9% | inhibition [2] 18% | inhibition [3] 0% | outcome [5] | outcome [6] | outcome [7] | outcome [8]
active: growth inhibition [4] 83%

C=CCNC(=O)CCCN=C(N)N
inactive: growth inhibition [1] 12% | inhibition [2] -9% | inhibition [3] -1% | outcome [5] | outcome [6] | outcome [7] | outcome [8]
active: growth inhibition [4] 98%

O=C(Nc1ccc(-c2ccccc2)c(OCCN2CCNCC2)c1)c1ccc(-c2ccc(Cl)cc2)cc1
active: inhibition [2] 92% | growth inhibition [4] 96%
inactive: growth inhibition [1] 31% | inhibition [3] -8% | outcome [5] | outcome [6] | outcome [7] | outcome [8]

COc1ccc(NC(=O)[C@H](CC(C)C)Nc2cc(C)nc(NCc3ccccc3C)n2)cc1
inactive: inhibition [2] 12% | inhibition [3] 0% | outcome [5] | outcome [6] | outcome [7] | outcome [8]
active: growth inhibition [1] 78% | growth inhibition [4] 101%

O=C(NCc1ccccn1)C(c1cc2ccccc2o1)N1CCN(C(c2ccccc2)c2ccccc2)CC1 (configuration not stated)
inactive: inhibition [2] 17% | inhibition [3] 0% | outcome [5] | outcome [6] | outcome [7] | outcome [8]
active: growth inhibition [1] 68% | growth inhibition [4] 95%

Cc1cc(Cl)ccc1N(Cc1ccccc1)c1ccnc(Cl)n1
active: growth inhibition [1] 98% | growth inhibition [4] 97%
inactive: inhibition [2] 16% | inhibition [3] 2% | outcome [5] | outcome [6] | outcome [7] | outcome [8]

N#Cc1cccc(NC(=O)Nc2cccc(-c3cccc(-c4nc5ccc(C(F)(F)F)cc5[nH]4)c3)c2)c1
inactive: inhibition [3] 5% | outcome [5] | outcome [6] | outcome [7] | outcome [8]
active: growth inhibition [1] 99% | inhibition [2] 74% | growth inhibition [4] 100%

N#Cc1cccc(NC(=O)NC2CCN(CCCCCNC(=O)/C=C/c3ccc(Cl)c(Cl)c3)CC2)c1
active: growth inhibition [4] 100%
inactive: growth inhibition [1] 7% | inhibition [2] 31% | inhibition [3] 0% | outcome [5] | outcome [6] | outcome [7] | outcome [8]

CCCCc1cc(NCC)nc(Nc2cccc(OC)c2)n1
inactive: inhibition [2] 9% | inhibition [3] -4% | outcome [5] | outcome [6] | outcome [7] | outcome [8]
active: growth inhibition [1] 69% | growth inhibition [4] 97%

FC(F)(F)c1ccc2nc(-c3ccc(-c4cccc(CNCCN5CCNCC5)c4)cc3)[nH]c2c1
inactive: growth inhibition [1] 2% | inhibition [2] 13% | inhibition [3] -1% | outcome [5] | outcome [6] | outcome [7] | outcome [8]
active: growth inhibition [4] 92%

CC(C)(C)OC(=O)NCCc1cccc(-c2c[nH]c3ncc(-c4cccc(NS(C)(=O)=O)c4)cc23)c1
active: growth inhibition [1] 71% | growth inhibition [4] 97%
inactive: inhibition [2] 16% | inhibition [3] -3% | outcome [5] | outcome [6] | outcome [7] | outcome [8]

CCC(=O)NC(c1ccco1)c1cc(Cl)c2cccnc2c1O (configuration not stated)
inactive: inhibition [3] -5% | outcome [5] | outcome [6] | outcome [7] | outcome [8]
active: growth inhibition [1] 74% | inhibition [2] 58% | growth inhibition [4] 89%

O=C(Nc1ccc2c(c1)CCN2C1CCN(Cc2ccc(C(F)(F)F)cc2F)C1)c1ccco1 (configuration not stated)
inactive: inhibition [2] 9% | inhibition [3] 1% | outcome [5] | outcome [6] | outcome [7] | outcome [8]
active: growth inhibition [1] 94% | growth inhibition [4] 91%

COc1ccc2nccc([C@@H](O)CN3CCC(CO)(NCc4cc5ccccc5o4)CC3)c2c1
inactive: growth inhibition [1] 7% | inhibition [2] 12% | inhibition [3] -1% | outcome [5] | outcome [6] | outcome [7] | outcome [8]
active: growth inhibition [4] 85%

COc1cc(-c2ccc3c(-c4ccc(C(=O)N5CCN(C)CC5)cc4)[nH]nc3n2)cc(OC)c1OC
active: growth inhibition [1] 54% | growth inhibition [4] 91%
inactive: inhibition [2] 27% | inhibition [3] 4% | outcome [5] | outcome [6] | outcome [7] | outcome [8]

CC(C)n1ncc2c(C(=O)N3CCCC4CCCCC43)cc(C3CC3)nc21 (configuration not stated)
active: growth inhibition [1] 92% | growth inhibition [4] 99%
inactive: inhibition [2] 7% | inhibition [3] 2% | outcome [5] | outcome [6] | outcome [7] | outcome [8]

O=C(Nc1ccc(C(F)(F)F)cc1)c1cccc(S(=O)(=O)NCC2CCCN(CC3CCCCC3)C2)c1 (configuration not stated)
inactive: growth inhibition [1] 4% | inhibition [2] 27% | inhibition [3] 0% | outcome [5] | outcome [6] | outcome [7] | outcome [8]
active: growth inhibition [4] 97%
